Structures are written as SMILES. About 79,000 compounds went through this panel and 15% of them were active in at least one assay; those are over-represented in the sample as a whole. Unmarked numbers belong to inactive results. Rule as the data show it: active = growth inhibition above about 70%; inactive = the rest.

This assay is described as follows: NCI Yeast Anticancer Drug Screen. Data for the rad50 strain (AID 155).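 Also: 0% = growth of vehicle-only cultures of the same strain.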 The conditions noted are these: S. cerevisiae rad50 strain growth inhibition; at 50.0 µM; hits give high values. The gist of the method: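 Relative growth inhibition (compound vs vehicle) was measured in yeast with a defined repair-gene alteration.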
`CCCCCCCCCCCCCCCC(=O)OCC(=O)O`: the growth inhibition was 14.7%.
With `COc1ccc(NC(=O)NCc2ccc(C)cc2)cc1` the figure was 4.45%; with `COc1ccc2c(=O)cc[nH]c2c1OC`, -13.9%; with `CCOC(=O)C(CN)c1ccccc1` (stereo not given), -9.15%.
The same measure for `O=C1c2c(F)c(F)c(F)c(F)c2SC2=Nc3cccc4cccc(c34)N12`: -17.5%.
With `N=c1sc(N2CCOCC2)nn1CC(=O)c1ccccc1` the figure was 3.25%; with `O=Cc1ccc(-c2ccc(S(=O)(=O)O)cc2)o1`, -35.5%.
`COc1ccc(/C=N/NC(=O)NCCCN(C)C)cc1`: the growth inhibition is 3.3%.
With `NC(CCOCCP(=O)(O)CCC1C=CC=CC1)C(=O)O` (stereo not given) the figure was -9.6%; with `COc1cccc(N2C(Cl)C(=O)C2c2c[nH]c3ccccc23)c1` (stereo not given), -31.4%; with `O=C(COc1ccc(Cl)cc1Cl)Nc1ccc2ccccc2c1S(=O)(=O)O`, 6.45%.
Regarding `c1ccc(C2OCC(OC3CCCCO3)CO2)cc1` (stereo not given), the growth inhibition is -0.1%.
On to `N#Cc1cnn2ccn(C3OC(CO)C(O)C3O)c12` (stereo not given), for which the growth inhibition was -42.8%.
With `COC(=O)c1cc(C)c2c3ccccc3n(C)c2c1C(=O)OC` the figure was 19.6%; with `CN(C)c1ccc(C(=Cc2ccccc2)c2ccc(N(C)C)cc2)cc1`, -0.9%; with `CCCCCCCCCCCCCCCCCCOC(=O)C1CCCN1` (stereo not given), -10%.
The same measure for `N#C/C(=C\NC(=S)NCc1ccccc1)c1nc2ccccc2s1`: 54.1%; for `O=C(CCCO)c1nc2ccccc2s1`: -2.5%.
With `COc1ccc2c(=O)c(Cc3c[nH]c4ccccc34)coc2c1` the figure was 27.6%.
Turning to `O=[N+]([O-])c1ccc(-c2ccncc2)cc1`, the growth inhibition was -32%.
The same measure for `Cc1ccc(C2OC(N)=C(O)C2=O)cc1` (stereo not given): -43%.
For `C=CC1C(=O)N(C)[C@H](C(C)(C)C)N1C(=O)c1ccccc1` (stereo not given in full), the growth inhibition was 1.5%.
With `CN1c2ccccc2N(C)C2C1N(C)c1ccccc1N2C` (stereo not given) the figure was -38.9%; with `O=C(O)Cc1cc(I)c(Oc2ccc(O)cc2)c(I)c1`, -5%.
In the case of `COC(=O)C1(CC(=O)/C=C/c2ccccc2)NC(=S)NC(=O)C1C#N` (stereo not given), the growth inhibition is 15.7%.
Regarding `Cc1[nH]nc(N)c1C(N)=O`, the growth inhibition is 5.2%.
With `O=C1CSC(c2cccc(C(F)(F)F)c2)N1c1nncs1` (stereo not given) the figure was 10.5%; with `CC(=O)OCCN(C)C`, 3.4%.
Take `Cc1cc(C)c(C(C)(C)O)c(C)c1`: the growth inhibition was 8.45%.
On to `N.N.N.N.N.O=C([O-])c1nn[n-]n1.[Cl-].[Co+3]`, for which the growth inhibition is -0.8%.
With `O=[N+]([O-])c1ccc(-c2ccc([N+](=O)[O-])cc2)cc1` the figure was -2.05%; with `O=C1CSC=NN1c1ccccc1`, -12.8%.
The same measure for `CCC(CC)(CO)CO`: 8.75%; for `c1ccc(C(SN=C2CCCCC2)(c2ccccc2)c2ccccc2)cc1`: -4.35%; for `COC(=O)CC1(C(=O)OC)Nc2ccccc2C(=O)O1` (stereo not given): 2.65%.
With `CCOC(=O)CN/N=C(\N)CSS(=O)(=O)O` the figure was -5.25%; with `O=C(Nc1ccccc1)C1CC2C=CC1C2` (stereo not given), 2.3%.
Take `COc1ccc(CCNC(=O)CCc2ccccc2CO)cc1OC`: the growth inhibition was 15.8%.
As to `Cc1cn(C2CC(N=[N+]=[N-])C(CO)O2)c(=O)[nH]c1=O` (stereo not given), the growth inhibition is -0.7%.
With `COc1ccccc1NC(=O)NCCN1CCCC1`, the growth inhibition is -2.15%.
